ChEMBL document CHEMBL3988442, “University of Dundee, Small-Polar-MMV Screening Library” (2021)

Columns and labels:
[1] = target: T1, Aspartate--tRNA(Asp/Asn) ligase (Mycobacterium tuberculosis (strain ATCC 25618 / H37Rv)) (UniProt P9WFW3); assay: Assay for Asp RNA synthetase-1 from Mycobacterium tuberculosis; assay type: functional; parameters: scale not given: direction of the effect not stated beside the values; details: 30 µM; note: in the data most compounds retested in dose-response had high values
T1 sequence (whole entry): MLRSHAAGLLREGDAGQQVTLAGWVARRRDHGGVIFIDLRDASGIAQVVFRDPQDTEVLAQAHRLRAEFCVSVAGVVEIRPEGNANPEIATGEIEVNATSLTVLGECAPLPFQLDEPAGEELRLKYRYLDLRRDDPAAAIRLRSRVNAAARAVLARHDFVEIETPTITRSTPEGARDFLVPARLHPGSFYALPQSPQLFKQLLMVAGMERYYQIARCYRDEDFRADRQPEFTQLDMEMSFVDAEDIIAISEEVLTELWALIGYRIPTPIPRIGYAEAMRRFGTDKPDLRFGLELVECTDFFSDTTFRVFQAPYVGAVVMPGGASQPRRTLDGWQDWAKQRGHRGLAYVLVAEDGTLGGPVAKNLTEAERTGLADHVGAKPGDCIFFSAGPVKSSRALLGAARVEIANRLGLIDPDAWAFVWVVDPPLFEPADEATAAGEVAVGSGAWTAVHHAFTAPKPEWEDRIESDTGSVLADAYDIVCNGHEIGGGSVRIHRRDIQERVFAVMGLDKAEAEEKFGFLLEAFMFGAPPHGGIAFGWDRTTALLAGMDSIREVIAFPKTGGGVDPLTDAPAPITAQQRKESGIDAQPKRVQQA

[2] = target: Shiga toxin 2 (Escherichia coli O157:H7) (UniProt P09385+P09386); assay: E. coli 0.157:H7 Shiga Toxin SOP - stx2 screening assay; assay type: functional; parameters: scale not given: direction of the effect not stated beside the values; details: 30 µM

SMILES	Percent Effect [1] [%]	Percent Effect [2] [%]
O=C(NCc1cnc2n1CCN(CC1CC1)CC2)C1CCC1	-5.77	7.18
Cc1cccc(-n2cc(C(=O)N3CCCC(n4ccnc4)C3)nn2)c1 (centres undefined)	1.58	7.71
COc1cc(C(=O)Nc2c(C)noc2C)ccc1C	-3.4	-5.89
Cc1ccc(CN(Cc2ccccn2)C2CC(C)(C)NC(C)(C)C2)s1	-5.4	15.6
Cc1cc(CN2CCOC(CN(C)c3cccnn3)C2)no1 (centres undefined)	-2.36	18.5
CCn1ncnc1C(C)NC(=O)C1CCN(C(C)C)CC1 (centres undefined)	3.06	-16.7
NC(=O)c1ccc(NC(=O)CCN2CCCC(N3CCCC3)C2)cc1 (centres undefined)	-4.91	24.7
Cc1cc2c(cc1C(=O)N1CC[C@H](CO)[C@@H](O)C1)OCCO2	-0.915	8.21
CCOC(=O)CNC(=O)N1CCN(c2ncccn2)CC1	4.73	-21.7
CN(C(=O)CCNC(=O)NC1CCCCC1)c1ccccc1	-1.38	4.9
Cc1nc(CN2CCOC(c3nc(C(C)C)n[nH]3)C2)oc1C (centres undefined)	0.999	-9.33
CNS(=O)(=O)c1cccc(C(C)NCc2cccc(OC)c2)c1 (centres undefined)	0.915	-24.3
Cc1ccccc1-c1cc(C(=O)N2CCn3c(C)nnc3C2)[nH]n1	-2.28	-13.5
Cc1cc(C)n(C2CCCN(C(=O)c3cccc4[nH]ncc34)C2)n1 (centres undefined)	7.59	-6.75
Cc1ccccc1OCCC(=O)OC(C)C(=O)Nc1sccc1C(N)=O (centres undefined)	-2.83	-38.1
Cc1ccc(C(CNCc2cnn(C(C)C)c2)N2CCOCC2)s1 (centres undefined)	-4.07	-11
CCn1ccnc1CN1CCCC(CO)(Cc2cccc(Cl)c2)C1 (centres undefined)	10	15.9
O[C@H]1CCN(Cc2ccoc2)[C@H]1Cc1cccnc1	6.58	-6
CC(=O)N1CCN(CCNS(=O)(=O)c2ccc(C)c(F)c2)CC1	-1.95	5.72
Cc1cc(C)n(CC(=O)N2CCC(c3nc(C)no3)CC2)n1	3.56	3.16
CC(=O)N1CCCCC1c1cc(C(=O)N2CCOCC2)[nH]n1 (centres undefined)	-0.551	15.2
O=C(NCCCn1cccn1)C1(c2ccc(Br)cc2)CC1	0.575	8.42
Cc1ccc(N(C)C2CCN(C(=O)c3ccsc3)CC2)nn1	0.243	1.6
O=C(CCOCc1ccccc1)N1CCCC1c1noc(C2CC2)n1 (centres undefined)	14.9	22.2

SMILES	Percent Effect [1] [%]	Percent Effect [2] [%]
COc1c(C2CCCN2C(=O)c2csc(C(C)C)n2)c(C)nn1C (centres undefined)	5.31	4.42
O=C(NCc1cc[nH]n1)N(CCCO)C1CCc2ccccc21 (centres undefined)	1.93	0.536
Cc1nc(Cn2nc(C3CCNCC3)n(Cc3ccccc3)c2=O)no1	-2.53	-3.49
Cc1noc(C)c1-c1cccc(CC2CCN(C(=O)CCC(=O)O)C2)n1 (centres undefined)	-0.313	-17.7
COCCOc1ccc(NC(=O)N2CCCC2c2ccncc2)cn1 (centres undefined)	0	19
COC(=O)c1cccc(OCCn2nc(-c3cccs3)oc2=O)c1	3.9	25
Fc1ccc(CN2CCCC2c2cncc(-n3ccnc3)n2)cc1 (centres undefined)	3.75	24.5
N#CCSCCCN1CCCN(C(=O)c2ccccc2)CC1	-4.83	-31.2
CCc1ccc(C2CCCCCN2Cc2nc(CCOC)no2)o1 (centres undefined)	10.6	-30.6
Cc1nc(C2(O)CCCNCC2)sc1CCOc1ccc(Cl)cc1 (centres undefined)	-4	-45.5
Cc1nn(C)c(N(C)C)c1CNC(C)c1cccc(OC(C)C)c1 (centres undefined)	-3.06	-5.32
Cc1ccc(CN2CCCC3(CCN(S(=O)(=O)N(C)C)C3)C2)o1 (centres undefined)	0.162	10.6
CCN1CCN(S(=O)(=O)c2ncn(C)c2Cl)CC1	-2.51	-7.16
Cn1cnnc1C1CCCN(C(=O)c2cnc3ccccc3n2)C1 (centres undefined)	-1.76	36.5
Fc1ccc(CN2CCCC(Cn3cncn3)C2)c2ncccc12 (centres undefined)	14.3	-38.7
Cc1csc(N2CCN(C(=O)Cc3ccc(C)s3)CC2)n1	-4.4	12.2
O=C1NCCN(CC2CC2)C12CCN(Cc1ccc3c(c1)OCO3)CC2	11.3	-21.2
Cc1cnc(N2CCCC3(CCN(Cc4csc(C)n4)C3=O)C2)nc1 (centres undefined)	6.32	-0.084
CN1CCN(C[C@@H]2CN(C(=O)c3ccccc3C#N)C[C@@H]2CO)CC1	-1.09	-8.04
O=S1(=O)COCCN1Cc1cccc(Cl)c1	-0.479	10.7
NC(=O)N1CC[C@H](O)[C@@H]1Cc1cccnc1	1.51	0.815
O=C(Cc1cccs1)NC1CCN(c2cccc(F)c2)CC1	2.33	-14.1
O=S(=O)(N(Cc1ccccn1)C1CC1)N1CCCC1c1ccco1 (centres undefined)	2.62	-10.3
